Test results published in PubChem BioAssay (NCATS).

Test: High-throughput drug toxicity screening in the BPDCN cell line Cal-1 (AID 1224825)
Details: Cal-1 BPDCN cell viability, qHTS; at 45.8 µM (top of the series) unless noted
Excerpt: Blastic plasmacytoid dendritic cell neoplasm (BPDCN) is a rare, aggressive and largely incurable hematologic malignancy originating from plasmacytoid dendritic cells (pDCs). Although an initial response to chemotherapy is common, BPDCN prognosis is extremely poor and most patients relapse with drug-resistant disease leading to a median overall survival of ~1 year after diagnosis. To explore novel potential therapeutic strategies in BPDCN, we performed a high-throughput drug toxicity screening in BPDCN cell liens, using of a library of 1,912 small molecules, enriched for compounds that are either approved or in early stages of development for cancer therapy.
A total of 500 exponentially growing Cal-1 cells were seeded per well in 5 uL of media (RPMI + Glutamine, without phenol red plus10% FBS and 1X Pen/Strep) into 1536-well solid white high base tissue culture treated Greiner One Bio Plates (789173-F), using a multidrop combi dispenser and a small sterile cassette. Compounds and controls totaling 23nL per well (negative control DMSO and positive control 9.2 uM Bortezomib-final) were immediately added to the plates using a 1536 head pin tool from Kalypsys. The plates were then covered with stainless steel gasket lids from Kalypsys and incubated for 48 hours at 37C under 95% relative humidity with 5% CO2. After 48 hours, the plates were removed and allowed to reach room temperature before 3 uL of Cell Titer Glo reagent (Promega) were added using an Aurora Flying Reagent Dispenser Bioraptor. The plates were then spun at 1000 rpms to remove bubbles and incubated for 15 minutes at room temperature before reading on a ViewLux using a luminescent filter with a 10 second exposure. The relative luciferase units were used to calculated percent activity using DMSO as 100% and Bortezomib as 0%.

**Q.** With `CC(C)[C@H](CO)Nc1nc(Nc2ccc(C(=O)O)c(Cl)c2)c2ncn(C(C)C)c2n1` as the compound, how does the viability (% of control) read?
**A.** 5.62%

**Q.** With `O=C(O)[C@H]1O[C@H](Oc2cc3oc(-c4ccccc4)cc(=O)c3c(O)c2O)[C@H](O)[C@@H](O)[C@H]1O` as the compound, how does the viability (% of control) read?
**A.** 105%

**Q.** With `CC=CC(=O)N(CC)c1ccccc1C` as the compound, how does the viability (% of control) read?
**A.** 35%

**Q.** With `CC=CCC=CCCC(=O)[C@H]1O[C@@H]1C(N)=O` as the compound, how does the viability (% of control) read?
**A.** 15.5%

**Q.** With `O=C1c2c(O)cc(O)cc2O[C@H](c2cc(O)c(O)c(O)c2)[C@H]1O` as the compound, how does the viability (% of control) read?
**A.** 123%

**Q.** Which viability (% of control) does the source give for `CC(=O)Nc1ccc([C@H](C)C(=O)Nc2ncc(C(C)C)s2)cc1` here?
**A.** 6.1%

**Q.** With `O=C(O)C(O)Cc1ccc(O)c(O)c1` (stereo not given) as the compound, how does the viability (% of control) read?
**A.** 105%

**Q.** Which viability (% of control) does the source give for `COc1ccc2cccc(CCNC(C)=O)c2c1` here?
**A.** 132%

**Q.** Which viability (% of control) does the source give for `Clc1ccc(CCC(Cn2ccnc2)Sc2c(Cl)cccc2Cl)cc1` (stereo not given) here?
**A.** 67.7%

**Q.** With `COc1ccc(C2CC(c3ccccc3)=NN2c2ccc(S(N)(=O)=O)cc2)cc1` (stereo not given) as the compound, how does the viability (% of control) read?
**A.** 27.3%

**Q.** With `Oc1ccc(C2CCN(c3ccnc4ccccc34)CC2)cc1O` as the compound, how does the viability (% of control) read?
**A.** 5.01%

**Q.** With `CC(C)(C)NC(=O)Nc1cccc(Nc2ncc(F)c(NC(C)(C)CO)n2)c1` as the compound, how does the viability (% of control) read?
**A.** 45.1%

**Q.** For `CN1C[C@H]2c3ccccc3Oc3ccc(Cl)cc3[C@@H]2C1`, which viability (% of control) is on record?
**A.** 73.9%

**Q.** With `O=C(Nc1cc(Cl)cc2c1[nH]c1cnccc12)c1cccnc1` as the compound, how does the viability (% of control) read?
**A.** 97.7%

**Q.** Which viability (% of control) does the source give for `COc1ccc(-c2coc3cc(O)cc(O)c3c2=O)cc1` here?
**A.** 86.9%

**Q.** For `CC(C)OC(=O)C(C)(C)Oc1ccc(C(=O)c2ccc(Cl)cc2)cc1`, which viability (% of control) is on record?
**A.** 119%

**Q.** Which viability (% of control) does the source give for `OC[C@H]1O[C@@H](n2cnc3c2NC=NC[C@@H]3O)C[C@H]1O` here?
**A.** 109%

**Q.** Which viability (% of control) does the source give for `COc1cc2c(cc1OC)CN(CCc1ccc(NC(=O)c3cc(OC)c(OC)cc3NC(=O)c3cnc4ccccc4c3)cc1)CC2` here?
**A.** 93.8%

**Q.** Which viability (% of control) does the source give for `CC(C)n1cnc2c(NCCCCCCNC(=O)OC(C)(C)C)nc(NCCO)nc21` here?
**A.** 100%

**Q.** Which viability (% of control) does the source give for `N[C@H](CSC(c1ccccc1)(c1ccccc1)c1ccccc1)C(=O)O` here?
**A.** 12%

**Q.** With `C[C@H](NC(=O)C(=O)Nc1ccccc1C(C)(C)C)C(=O)N[C@@H](CC(=O)O)C(=O)COc1c(F)c(F)cc(F)c1F` as the compound, how does the viability (% of control) read?
**A.** 8.98%

**Q.** Which viability (% of control) does the source give for `CCC(=O)O[C@]1(C(=O)CO)CC[C@H]2[C@@H]3CCC4=CC(=O)CC[C@]4(C)[C@@H]3CC[C@@]21C` here?
**A.** 81.8%

**Q.** Which viability (% of control) does the source give for `CC=C(C)C(=O)O[C@H]1C(C)=C[C@]23C(=O)[C@@H](C=C(CO)[C@@H](O)[C@]12O)[C@H]1[C@@H](C[C@H]3C)C1(C)C` here?
**A.** 12.7%

**Q.** Which viability (% of control) does the source give for `COC1CCC(N(C(=O)C2CCC(C)CC2)c2cc(C3=CCCCC3)sc2C(=O)O)CC1` (stereo not given) here?
**A.** 89.2%

**Q.** With `Cn1cc(C=C2C(=O)Nc3cccnc32)c2ccccc21` as the compound, how does the viability (% of control) read?
**A.** 63.5%

**Q.** For `Nc1ncnc2c1ncn2[C@@H]1O[C@@H](CO)[C@H](O)[C@H]1O`, which viability (% of control) is on record?
**A.** 117%

**Q.** Which viability (% of control) does the source give for `O=C1NC(=O)C(=Cc2ccc3c(c2)OC(F)(F)O3)S1` here?
**A.** 83%

**Q.** Which viability (% of control) does the source give for `Cc1cc(OCCCc2c(C(=O)O)n(Cc3cccnc3)c3c(-c4c(COc5ccc(N6CCN([S+](C)(=O)[O-])CC6)cc5)nn(C)c4C)cccc23)cc(C)c1Cl` here?
**A.** 96.7%

**Q.** For `COC[C@@H](c1ccc(C(F)(F)F)cc1)N1CCN(C2(C)CCN(C(=O)c3c(C)ncnc3C)CC2)C[C@H]1C`, which viability (% of control) is on record?
**A.** 6.85%

**Q.** With `CC1CCC(C(=O)N(c2cc(C#CC(C)(C)C)sc2C(=O)O)C2CCC(O)CC2)CC1` (stereo not given) as the compound, how does the viability (% of control) read?
**A.** 92%

**Q.** Which viability (% of control) does the source give for `CN(C)C1CCN(C(=O)c2ccc(NC(=O)Nc3nc(N4CCOCC4)nc(N4CCOCC4)n3)cc2)CC1` here?
**A.** 12.5%

**Q.** Which viability (% of control) does the source give for `C=C1C(=O)OC2C=C(C)CCC=C(C)CCC12` (stereo not given) here?
**A.** 11.5%

**Q.** Which viability (% of control) does the source give for `O=c1c(-c2ccc(O)cc2)coc2cc(O[C@@H]3O[C@H](CO)[C@H](O)[C@H](O)[C@H]3O)ccc12` here?
**A.** 99.8%

**Q.** Which viability (% of control) does the source give for `Clc1cc(Cl)cc(CNc2ncncc2-c2ccc3c(c2)OCO3)c1` here?
**A.** 11.1%

**Q.** For `COc1cccc([C@@H](C)NCCCc2ccccc2Cl)c1`, which viability (% of control) is on record?
**A.** 66.2%

**Q.** Which viability (% of control) does the source give for `Cc1cccc(Nc2nc(-c3ccncc3)cs2)c1` here?
**A.** 82.9%

**Q.** For `C[C@]12CCC3c4ccc(O)cc4CCC3C1CCC2=O` (stereo not given in full), which viability (% of control) is on record?
**A.** 62.5%

**Q.** Which viability (% of control) does the source give for `CC(C)(C)COc1ccc(-n2cc(C(=O)O)cn2)cc1C#N` here?
**A.** 106%

**Q.** Which viability (% of control) does the source give for `CC1(C)O[C@H]2C[C@@H]3[C@H]4CCC5=CC(=O)C=C[C@]5(C)[C@@]4(F)[C@@H](O)C[C@]3(C)[C@]2(C(=O)CO)O1` here?
**A.** 8.18%

**Q.** With `O=C(O)c1ccccc1C(=O)Nc1ccc(-c2ccccc2)cc1` as the compound, how does the viability (% of control) read?
**A.** 111%
